Results filed as inconclusive are left out. A number with no mark means an inactive call. The source made the active and inactive calls. The call rests on the fitted dose curve.
On the % scale 0 is the no-effect control and ±100 the full control effect; potency means the concentration at half of the fitted maximal effect.

Sequence of Acetylcholinesterase (Homo sapiens) (P22303 whole entry, looked up): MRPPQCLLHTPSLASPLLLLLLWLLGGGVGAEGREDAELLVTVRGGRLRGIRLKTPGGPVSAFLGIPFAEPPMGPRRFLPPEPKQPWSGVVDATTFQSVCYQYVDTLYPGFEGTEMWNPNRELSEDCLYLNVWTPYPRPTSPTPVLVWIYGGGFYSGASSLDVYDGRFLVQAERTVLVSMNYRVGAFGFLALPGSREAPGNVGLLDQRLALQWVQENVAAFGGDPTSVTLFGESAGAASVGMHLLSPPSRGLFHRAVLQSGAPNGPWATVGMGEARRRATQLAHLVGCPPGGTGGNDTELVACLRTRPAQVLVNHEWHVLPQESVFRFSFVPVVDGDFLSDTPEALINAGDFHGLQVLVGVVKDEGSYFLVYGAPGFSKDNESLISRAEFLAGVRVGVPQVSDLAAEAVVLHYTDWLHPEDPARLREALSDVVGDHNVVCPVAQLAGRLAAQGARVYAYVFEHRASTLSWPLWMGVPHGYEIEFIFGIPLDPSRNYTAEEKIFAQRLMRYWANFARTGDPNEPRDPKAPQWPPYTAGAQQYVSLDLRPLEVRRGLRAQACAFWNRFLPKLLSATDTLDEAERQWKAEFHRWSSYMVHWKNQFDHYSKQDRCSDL

In the assay the target is Acetylcholinesterase (Homo sapiens) (UniProt P22303). Put plainly: Acetylcholinesterase (AChE) small molecule antagonists: fluorescence cell-based qHTS assay (AID 1347398). Further: nearly all actives have a fitted effect of over 50% in size. The following applies: SH-SY5Y cells; Potency: AChE activity; outcome: AChE activity; series mostly up to 115 µM; activity change, negative = inhibition: at the top concentration. In outline:
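Fluorimetric cell-based assay: intact SH-SY5Y cells, 30 min compound preincubation at 37 C, acetylthiocholine substrate with thiol probe Thiolite Green, 40 min RT development, fluorescence 490/520 nm.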
A general note: Quantitative high-throughput screening tests each substance at several concentrations.
In the case of `O=C1c2ccccc2C(=O)c2c1ccc(O)c2O`, the “activity change, negative = inhibition” value was -4.18% [at 53.7 µM].
In the case of `CC1(C)O[C@@H]2C[C@H]3[C@@H]4C[C@H](F)C5=CC(=O)C=C[C@]5(C)[C@H]4[C@@H](O)C[C@]3(C)[C@]2(C(=O)CO)O1`, the “activity change, negative = inhibition” value is -0.904% [at 53.7 µM].
For `c1ccc2sc(SSc3nc4ccccc4s3)nc2c1`, the activity change, negative = inhibition was 3.45% [at 23.8 µM].
Consider `O[Si](c1ccccc1)(c1ccccc1)c1ccccc1`, for which the “activity change, negative = inhibition” value is 0.67%.
Same read-out and setting: the same measure for `NS(=O)(=O)c1cc(-c2nn[nH]n2)c(NCc2cccs2)cc1Cl`: -1.2% [at 53.7 µM]; for `CC(C)Nc1ccccc1`: 2.91%.
On the same count and under the same terms, the same measure for `CCCCCCCC`: 2.43%; for `Nc1ccc(C(=O)N2CC3CC(CN(Cc4ccccc4)C3)C2)cc1`: -13.9% [at 53.7 µM].
Turning to `COCC(C)O` (stereo not given), the Potency entry was “inactive”.
With `CC/C=C\CCOC(=O)CC`, the “activity change, negative = inhibition” value is 1.15%.
Still for that read-out and setting: the same measure for `CN(C)c1ccc(CCO)cc1`: -11.7%; for `CCCc1nn(C)c2c(=O)[nH]c(-c3cc(S(=O)(=O)N4CCN(C)CC4)ccc3OCC)nc12`: 0% [at 53.7 µM]; for `O=C[C@@H](O)[C@H](O)[C@H](O)CO`: 1.03%.
Consider `CCCCCCC1CCCC(=O)O1` (stereo not given), for which the “activity change, negative = inhibition” value is -17.2%.
Take `O=[N+]([O-])c1cccc(C(F)(F)F)c1`: the “activity change, negative = inhibition” value is 1.42%.
Same read-out and setting: the same measure for `Cc1ccc(Nc2c(F)cccc2Cl)c(CC(=O)O)c1`: -7.68% [at 53.7 µM].
With `C[N+](C)(C)CCO`, the molecule was called inactive.
In the case of `CCOC(=O)CC(C(C)=O)C(C)=O`, the “activity change, negative = inhibition” value was 0.738%.
Turning to `CCCCCCC(O)CCCCCCCCCCC(=O)O` (stereo not given), the Potency entry is “inactive”.
For the molecule `OCCCCC(O)CO` (stereo not given), the “activity change, negative = inhibition” value is 3.42%.
`CCCCC/C=C/CC(=O)OC`: the “activity change, negative = inhibition” value was -0.245%.
Turning to `CCCOCCO`, the Potency entry was “inactive”.
Turning to `N=c1ccn2c(n1)O[C@H]1[C@H](O)[C@@H](CO)O[C@H]12`, the “activity change, negative = inhibition” value was 3.64%.
As for `CC(C)CCCCCCN`, the “activity change, negative = inhibition” value was 3.22%.
As for `CC(=O)N1CCN(c2ccc(OC[C@H]3CO[C@](Cn4ccnc4)(c4ccc(Cl)cc4Cl)O3)cc2)CC1`, the Potency was 31.7 µM (active).

For the origin of these results see PubChem BioAssay (Tox21).
